Among the data in PubChem BioAssay AID1441 (NMMLSC, 2008) are binding response (% of control) values, retold here.

In all, about 220,000 compounds went through this assay and about 830 (0.38%) were called active. Only a selection was taken, and actives are over-represented in it overall. A number with no mark means an inactive call. How the calls were made is not given here.

Regulator of G-protein signaling 16 (Homo sapiens) + Guanine nucleotide-binding protein G(o) subunit alpha (Homo sapiens), sequence (O15492 whole entry, looked up): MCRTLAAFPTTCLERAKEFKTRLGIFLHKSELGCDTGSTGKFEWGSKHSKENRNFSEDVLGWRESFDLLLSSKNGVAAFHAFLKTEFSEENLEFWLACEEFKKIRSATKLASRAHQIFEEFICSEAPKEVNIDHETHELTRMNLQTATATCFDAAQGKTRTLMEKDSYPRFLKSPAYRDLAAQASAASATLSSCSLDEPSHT
Regulator of G-protein signaling 16 (Homo sapiens) + Guanine nucleotide-binding protein G(o) subunit alpha (Homo sapiens), sequence (P09471 whole entry, looked up): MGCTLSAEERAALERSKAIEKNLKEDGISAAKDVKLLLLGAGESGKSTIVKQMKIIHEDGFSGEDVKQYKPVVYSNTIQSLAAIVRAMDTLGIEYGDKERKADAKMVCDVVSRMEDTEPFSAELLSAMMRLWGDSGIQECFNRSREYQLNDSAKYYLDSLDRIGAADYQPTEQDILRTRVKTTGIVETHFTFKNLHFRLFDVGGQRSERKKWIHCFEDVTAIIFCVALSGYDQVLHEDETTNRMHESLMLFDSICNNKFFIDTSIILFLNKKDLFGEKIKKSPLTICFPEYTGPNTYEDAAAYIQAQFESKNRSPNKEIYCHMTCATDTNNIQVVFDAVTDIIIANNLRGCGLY

The assay concerns the target Regulator of G-protein signaling 16 (Homo sapiens) + Guanine nucleotide-binding protein G(o) subunit alpha (Homo sapiens) (UniProt O15492+P09471). The assay can be described thus: RGS16-Galphao interaction inhibitors and enhancers – biochemical, human proteins, multiplexed bead flow cytometry, primary screen (AID 1441).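 Further: Galphao activated by GDP with aluminum fluoride before binding.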 Conditions: bead-based flow cytometry RGS16-Galphao binding, fluorescence; at 10 µM; actives lie on both sides. A general note: In flow cytometry, cells or beads pass a laser one at a time.
Consider `COc1cccc(C2Nc3cccc4cccc(c34)N2)c1`, for which the binding response (% of control) was 106%.
On to `O=C1CCC(=O)N(O)CCCCCNC(=O)CCC(=O)N(O)CCCCCNC(=O)CCC(=O)N(O)CCCCCN1`, for which the binding response (% of control) was 40.8%.
`COC(=O)C1=C(Nc2ccc(C)cc2)C=C(C)C(C(=O)OC)C1c1ccc(F)cc1` (stereo unspecified): the binding response (% of control) was 109%.
Take `CCN1CCN(C(=O)CCN2C(=O)c3ccccc3C2=O)CC1`: the binding response (% of control) was 93.9%.
`O=S(=O)(c1ccccc1)N1CN(Cc2ccc(F)cc2)c2nc3ccccc3nc21`: the binding response (% of control) is 100%.
Take `CN1CCN(C(CNS(=O)(=O)c2cccs2)c2cccnc2)CC1` (stereo unspecified): the binding response (% of control) was -5.62% (active).
Take `CC(=O)c1sc(NC(=O)C2=NN(c3ccccc3)C(=O)CC2)nc1C`: the binding response (% of control) is 102%.
Turning to `Cc1ccc(C)c(NC(=O)C(OC(=O)c2ccc(C)s2)c2ccccc2)c1` (stereo unspecified), the binding response (% of control) is 112%.
Turning to `NC(=O)c1nnsc1-c1ccc(-c2snnc2C(N)=O)cc1`, the binding response (% of control) is 103%.
Take `COc1ccc(C(CC(=O)N2CCN(c3ccccc3)CC2)c2c(O)cc(OC)cc2OC)cc1` (stereo unspecified): the binding response (% of control) is 99.5%.
Take `CCC(C)NC(=O)C1c2ccccc2Oc2ccccc21` (stereo unspecified): the binding response (% of control) was 103%.
Turning to `CC(C)c1nc(CNC(=O)CC2C(=O)NCCN2Cc2ccoc2)cs1` (stereo unspecified), the binding response (% of control) is 105%.
As to `O=C(COc1ccc(Cl)cc1)N1CCN(c2cccc(C(F)(F)F)c2)CC1`, the binding response (% of control) was 107%.
Regarding `COc1ccc(CC(=O)n2nc(-c3cccnc3)nc2N)cc1`, the binding response (% of control) is 93.8%.
The figure for `CCCn1c(C)cc(C(=O)COC(=O)c2c(C)nn(-c3ccccc3)c2C)c1C` is -33.9% (active).
With `COc1ccc(CN(Cc2ccc(OC)cc2)C(=O)c2cccs2)cc1`, the binding response (% of control) is 99%.
Regarding `NC(=O)c1c(Nc2nc3c(F)cccc3s2)sc2c1CCCC2`, the binding response (% of control) was 95%.
For the molecule `Cc1ccc(N2C(=O)C3C(c4ccccc4)(C2=O)C3(c2ccccc2)c2ccccc2)cc1` (stereo unspecified), the binding response (% of control) was 13.2% (active).
The figure for `Cc1ccc(OCCCn2c(=O)oc3ccccc32)cc1` is 106%; for `CN1CCN(C(=O)C2C3C=CC(C3)C2C(=O)O)CC1` (stereo unspecified) it is 102%; for `Cc1nn(-c2ccccc2)c(=O)c2noc(C)c12` it is 102%.
Regarding `CCCc1cc(=S)n2c([nH]c3ccccc32)c1C#N`, the binding response (% of control) is 97.3%.
Take `O=C(CN1CCCCCC1)N1c2ccccc2Sc2ccc(C(F)(F)F)cc21`: the binding response (% of control) is 81.4%.
Turning to `C/C(=C/C(=O)N1CCN(C)CC1)C(=O)O`, the binding response (% of control) is 234% [activator] (active).
For the molecule `CCSc1ccccc1C(=O)NCc1ccc(OC)cc1`, the binding response (% of control) is 98.1%.
Regarding `COC(=O)c1ccc(/C=N\n2c(C)nnc2C)cc1`, the binding response (% of control) was 82.2%.
Take `Nc1ccc(OCC(O)C[n+]2ccc(CCS(=O)(=O)[O-])cc2)cc1` (stereo unspecified): the binding response (% of control) is 97.6%.
As for `COc1ccc(/C=N/n2nnnc2N)cc1OC`, the binding response (% of control) was 125%.
For the molecule `CNC(=S)NNC(=O)c1cccn(Cc2ccccc2)c1=O`, the binding response (% of control) is 100%.
The figure for `Cc1cc(C)n(CC(O)CN(c2ccccc2)S(=O)(=O)c2ccc3ccccc3c2)n1` (stereo unspecified) is -6.51% (active).
Take `COc1ccc(OC)c(/C=N/NC(=O)CSc2nnc(C)n2-c2ccccc2)c1`: the binding response (% of control) was 97.7%.
Turning to `NCCCCCC(=O)N/N=C/c1ccc2nccnc2c1`, the binding response (% of control) was 105%.
Consider `CCc1nc(NCCO)c(C#N)c2c1CCCC2`, for which the binding response (% of control) was 92.9%.
Turning to `CSCC[C@H](NC(=O)CCCn1nnc2ccccc2c1=O)C(=O)O`, the binding response (% of control) is 104%.
As for `O=c1[nH]c2ccccc2s1`, the figure is 23% (active); as for `NC(=S)Nc1c(Cl)cccc1Cl`, 98.9%; as for `Cc1cs/c(=N\N=C\c2ccc(O)cc2)n1Cc1ccco1`, 104%.
The figure for `S=c1[nH]nc(-c2cccs2)n1/N=C/c1cn(-c2ccccc2)nc1-c1ccc(Cl)cc1` is 98.8%.
For the molecule `COc1ccccc1-n1cn[nH]c1=S`, the binding response (% of control) is 102%.
Turning to `Cc1cc(C(=O)OCC(=O)Nc2nccs2)c2ccccc2n1`, the binding response (% of control) was 99%.
Turning to `COc1ccc(CCNC(=O)c2ccc(CS(=O)(=O)c3ccc(Br)cc3)o2)cc1OC`, the binding response (% of control) is 107%.
With `COc1ccc(-c2nn(-c3ccccc3)cc2C(=O)Nc2nccs2)cc1OC`, the binding response (% of control) is 24.6% (active).
Take `O=C(NCCCn1ccnc1)C(=O)NCC1OCCN1S(=O)(=O)c1cc(F)ccc1F` (stereo unspecified): the binding response (% of control) was 105%.
`O=C(Nc1cccnc1Oc1ncnc2cc(Cl)ccc12)c1ccc(F)cc1`: the binding response (% of control) is 102%.
As for `CC(NC(=O)C1CCC(CNc2c(N3CCOCC3)c(=O)c2=O)CC1)c1ccccc1` (stereo unspecified), the figure is 99.6%.
The figure for `Nc1ccc(C(=O)OCC(=O)NC2CCCc3ccccc32)cc1[N+](=O)[O-]` (stereo unspecified) is 98.8%.
As for `C=CCNC(=O)/C(=C\c1cccc([N+](=O)[O-])c1)NC(=O)c1ccccc1`, the figure is 98%; as for `COc1cc(OC)c(C(=O)N2CCCC2)cc1OC`, 100%.
In the case of `COc1ccccc1C1CCN(C(=S)Nc2ccc(Br)cc2)CC1`, the binding response (% of control) was 98%.
As for `FC(F)Oc1ccccc1C1CC(c2ccc(Br)s2)Nc2ncnn21` (stereo unspecified), the figure is 215% [activator] (active); as for `Nc1ccccc1C(=O)NC1CCCCNC1=O` (stereo unspecified), 95.3%.
As to `CCOC(=O)c1c(CC(C)C)csc1/N=C/C1=C(O)CCCC1=O`, the binding response (% of control) is 103%.
Consider `COc1cccc(OC)c1OCCN1CCN(C(=O)c2ccco2)CC1`, for which the binding response (% of control) is 101%.
The figure for `CCOc1ccccc1NC(=O)CCN1CCN(S(=O)(=O)c2ccc(OC)cc2)CC1` is 102%.
Regarding `Cc1cc(C(=O)N/N=C/c2cc([N+](=O)[O-])cc(C)c2O)n[nH]1`, the binding response (% of control) was 78.3%.
Turning to `CC(=O)N1N=C(c2ccncc2)OC1(Cc1ccccc1)Cc1ccccc1`, the binding response (% of control) is 96.5%.
For the molecule `CC1(C)C=C2[C@H]3CC[C@@H]4[C@@]5(C)CCC(=O)C(C)(C)[C@@H]5CC[C@@]4(C)[C@]3(C)CC[C@@]2(C(=O)O)CC1`, the binding response (% of control) is 267% [activator] (active).
As for `C/C(=N\NS(=O)(=O)c1ccc(Br)cc1)c1cccs1`, the binding response (% of control) is -881% (active).
With `CC(C)(C)NC(=O)c1cccc(NC(=O)Cc2ccc(Br)cc2)c1`, the binding response (% of control) was -3.28% (active).
With `CCN(CC)c1ccc(/C=N/NC(=O)c2cnccn2)c(O)c1`, the binding response (% of control) is 94.6%.
With `CCCOc1ccc(Cc2c(Cl)nc(SC)nc2NC)cc1`, the binding response (% of control) is 97.7%.
Regarding `Cc1ccc(C(=O)N/C(=C/c2cccnc2)C(=O)O)cc1`, the binding response (% of control) is 100%.
The figure for `CCCC[C@@H]1CN=C(N)N1CCc1cc(C(F)(F)F)cc(C(F)(F)F)c1` is 100%; for `CC(=O)Nc1cccc(-c2nc3ccccc3s2)c1C` it is 108%; for `COc1ccccc1-n1c(-c2cc(-c3ccco3)[nH]n2)n[nH]c1=S` it is -1.14% (active).
As to `COc1ccc(-c2ccc(CNCCCN3CCOCC3)o2)cc1Cl`, the binding response (% of control) is 98.4%.
The figure for `Cc1nn(-c2ccccc2)c(C)c1C(=O)OCC(=O)NC(=O)NC1CCCCC1` is 98.5%; for `Fc1cc(F)c2nc(Nc3nc4c(F)cccc4s3)sc2c1` it is 192% [activator] (active); for `O=C(Cn1ncc(N2CCCC2)c(Br)c1=O)c1ccc(Cl)cc1` it is 103%.
For the molecule `COc1cccc(C(=O)NCCSc2ccc(Br)cc2)c1`, the binding response (% of control) is 11.1% (active).
In the case of `CN(C)CCOc1cccc(Br)c1`, the binding response (% of control) was 103%.
As for `COc1ccc(NS(=O)(=O)c2ccc(NC(=S)NC(=O)CC(C)C)cc2)cc1`, the figure is 98.4%; as for `O=C(NNC(=S)NC1CCCCC1)c1ccccc1Cl`, 99.1%; as for `COc1ccc(OC)c(-n2c(-c3ccn[nH]3)n[nH]c2=S)c1`, 102%.
Regarding `CCOC(=O)C1Sc2[nH]c(=O)sc2C(c2ccc(Cl)cc2)C1C(=O)OCC` (stereo unspecified), the binding response (% of control) was -39.2% (active).
For `CC(=O)c1ccc(NC(=S)NC(=O)CC(C)C)cc1`, the binding response (% of control) was 21.8% (active).
Regarding `CCC(C)(C)NC(=O)C(c1cccc(OC)c1OC)N(CC(C)C)C(=O)CCC(=O)Nc1cc(C)on1` (stereo unspecified), the binding response (% of control) is 105%.
As for `CN(C(=O)COC(=O)c1cc(-c2ccco2)nc2ccccc12)C1CCS(=O)(=O)C1` (stereo unspecified), the figure is 89.7%.
The figure for `Cn1c(=O)c2c(nc(SCC(=O)Nc3ccccc3N3CCCCC3)n2C)n(C)c1=O` is 117%; for `COP1(=O)C[C@@H](O)[C@@H](O)[C@@H](COCc2ccccc2)O1` (stereo partly specified) it is 103%.
As for `O=C(Nc1ccc(Cl)cc1)/C(=C1\CCCN1)[N+](=O)[O-]`, the figure is 97.8%.
Take `O=[N+]([O-])C(=c1ccc2c(c1)N1C3=C(CCCC3)CC3CCCCC31N=2)[N+](=O)[O-]` (stereo unspecified): the binding response (% of control) was 20.9% (active).
The figure for `O=C(Nc1ccc(S(=O)(=O)Nc2nccs2)cc1)c1cc(=O)[nH]c2ccccc12` is 100%.
The figure for `O=C(NCc1ccccc1)c1ccc(S(=O)(=O)Nc2cccc(C(F)(F)F)c2)cc1` is 80.9%; for `Cc1cc(NC(=O)COc2ccc(Cl)cc2Cl)n(CCC#N)n1` it is 93.4%; for `CCS(=O)(=O)c1cc([N+](=O)[O-])c(Sc2ccccc2N)s1` it is 91.4%.
As for `COc1ccc(-n2c(SCC(=O)OC(C)C)nnc2-c2ccccn2)cc1`, the figure is 242% [activator] (active); as for `COc1ccc(-c2nn(-c3ccccc3)cc2C(=O)Nc2nc(CC(C)=O)ns2)cc1`, 95.8%; as for `Cc1cc(C)cc(C(=O)N2CCN=C2SCc2ccc([N+](=O)[O-])cc2)c1`, 96.2%.
With `Cc1ccc(N(CC(O)CN2CCCC2)S(=O)(=O)c2ccccc2)cc1` (stereo unspecified), the binding response (% of control) is 100%.
For the molecule `O=c1c(-c2ccc(Cl)cc2)[n+]([O-])c2ccccc2n1OCc1nc2ccccc2[nH]1`, the binding response (% of control) was 108%.
